# The list is not random: actives were taken first. Their share in the collection is about 3%.
# pPAFAH inh: inhibitors of human plasma PAF acetylhydrolase (pPAFAH) | Q13093 | 1.5% of 330,000 active | recombinant pPAFAH, FP-rhodamine probe fluorescence polarization | AID 463082 | inhibition, % at 3.39 µM;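 active means inhibition above the mean inhibition across the screen plus 3 SD, cut at about 25% in these data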;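 further: inhibitors block binding of the rhodamine activity-based probe so polarization drops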
# PAFAH1B2 FP inh: PAFAH1B2 (human) inhibition | P68402 | inhibition, % at 3.39 µM | AID 492953 | 1.2% of 340,000 active | recombinant PAFAH1B2, FP-rhodamine activity probe, fluorescence polarization;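 active means inhibition above the mean of all tested compounds plus 3 SD, cut at about 24% in these data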
# Target sequence (P68402 whole entry, looked up): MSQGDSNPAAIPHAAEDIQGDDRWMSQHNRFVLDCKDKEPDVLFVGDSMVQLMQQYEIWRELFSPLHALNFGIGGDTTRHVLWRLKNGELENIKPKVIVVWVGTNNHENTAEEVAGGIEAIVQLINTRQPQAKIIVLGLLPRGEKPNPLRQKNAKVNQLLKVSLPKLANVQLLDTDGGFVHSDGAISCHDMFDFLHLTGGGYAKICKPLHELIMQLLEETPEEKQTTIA
# PAFAH1B3 FP inh: blocks human PAF acetylhydrolase 1B catalytic subunit 3 | inhibition, % at 3.39 µM | recombinant PAFAH1B3, FP-rhodamine probe, fluorescence polarization | AID 492972 | 0.28% of 340,000 active | Q15102;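 active means inhibition above the screen-wide average of all tested compounds plus 3 SD, cut at about 25% in these data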
# Target sequence (Q15102 whole entry, looked up): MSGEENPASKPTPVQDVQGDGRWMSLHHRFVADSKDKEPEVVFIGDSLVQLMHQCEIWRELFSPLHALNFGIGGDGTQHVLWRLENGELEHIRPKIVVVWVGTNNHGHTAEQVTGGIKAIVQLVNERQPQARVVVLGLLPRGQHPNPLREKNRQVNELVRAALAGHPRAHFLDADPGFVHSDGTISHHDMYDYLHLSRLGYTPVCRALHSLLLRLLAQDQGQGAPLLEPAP
# DAGLB inhibitor: blocks human DAGLB lipase activity. HEK293T DAGLB membrane lysate, EnzChek fluorogenic substrate. Q8NCG7. 0.059% of 340,000 active. AID 504411. inhibition, % at 5.17 µM; in the data active means inhibition above about 34%
# ATG4B inhibitor: blocks human ATG4B protease cleavage of LC3 substrate; Q9Y4P1; ATG4B cleavage of LC3-PLA2, NBD-HPC fluorescence, 1 h; inhibition, % at 8.33 µM; 0.51% of 340,000 active; AID 504462; in the data active means inhibition above about 40%
# PAFAH2 inh: inhibitors of human PAFAH2. recombinant PAFAH2, FP-rhodamine activity probe, fluorescence polarization. inhibition, % at 3.39 µM. 0.99% of 340,000 active;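 active means inhibition above the mean over all tested compounds plus 3 SD, cut at about 30% in these data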;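 further: inhibitors block probe labeling of enzyme so polarization drops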
# A number is an active result; 0 = inactive; - = no result given.
SMILES,pPAFAH inh,PAFAH1B2 FP inh,PAFAH1B3 FP inh,DAGLB inhibitor,ATG4B inhibitor,PAFAH2 inh
C/C=C(\C)CN1CCC(Oc2cc(C(=O)NC3CC3)ccc2OC)CC1,0,0,0,0,0,0
CC(C)=CCC/C(C)=C/CC/C(C)=C/COc1ccc2ccc(=O)oc2c1,0,0,0,0,0,0
CCc1cc(=O)oc2cc(C)cc(OCC(=O)NC(Cc3ccc(Cl)cc3)C(=O)O)c12 (stereo not drawn),0,25,0,0,0,0
COc1cccc(/C=N/n2c(-c3ccco3)nc3ccccc3c2=O)c1,0,0,0,0,0,0
O=C(NN=Cc1cc(Br)c(O)c(Br)c1)c1ccccc1NS(=O)(=O)c1cccs1,30.7,0,30.2,0,0,0
O=C(NCCC1=CCCCC1)c1ccc(Cl)c(S(=O)(=O)Nc2ccccc2)c1,0,27.9,0,0,0,0
CCOC(=O)C1Nc2ccc(C)cc2C2C=CCC12 (stereo not drawn),0,0,0,0,0,0
CC(C)(C)OC(=O)NCCCC1=CC2=CC(=O)C(C)(O)C(=O)C2=CO1 (stereo not drawn),32.2,-,-,-,-,-
Cc1c(NC(=O)CSc2ccc(Cl)cc2)cccc1-c1nc2ncccc2o1,0,25,0,0,0,0
Cc1ccc(NS(=O)(=O)c2cccc(C(=O)Nc3c(C)n(C)n(-c4ccccc4)c3=O)c2)cc1,25,-,-,-,0,-
O=C(COC(=O)CNC(=O)c1ccc(F)cc1)Nc1cccc(S(=O)(=O)N2CCCC2)c1,0,0,0,0,0,0
COc1ccc(Cl)cc1NC(=O)CCCn1c(=O)c2cccn2c2cccnc21,-,-,-,0,-,-
COc1ccccc1C(=O)OCCCN=C1NS(=O)(=O)c2ccccc21,0,0,0,0,0,0
O=c1c(OC2OC(CO)C(O)C(O)C2OC2OC(CO)C(O)C(O)C2O)c(-c2ccc(O)cc2)oc2cc(O)cc(O)c12 (stereo not drawn),0,0,0,0,0,0
Cc1cccc(OCc2nc(C#N)c(NCc3ccc4c(c3)OCO4)o2)c1,0,0,0,0,0,0
Cc1ccc(O)c(-c2cc(-c3ccccc3F)[nH]n2)c1,0,0,0,0,0,0
Cc1n[nH]c(C)c1S(=O)(=O)N1CCN(S(=O)(=O)c2cccc(F)c2)CC1,-,0,0,0,0,0
CC(C)CN(C(=O)c1ccc([N+](=O)[O-])s1)c1c(N)n(Cc2ccccc2)c(=O)[nH]c1=O,0,0,0,0,0,0
CC(CCc1ccccc1)NS(=O)(=O)c1ccccc1F (stereo not drawn),0,29,0,0,0,0
Nc1ccc(N2CCCCCC2)cc1,29,-,-,-,-,-
CCc1ccccc1N(CC(=O)NC(C)(C)C)C(=O)CCC(=O)Nc1ccccn1,0,0,0,0,0,0
CC(=O)C1C(=O)c2c(cccc2[N+](=O)[O-])C1=Nc1ccc(S(N)(=O)=O)cc1 (stereo not drawn),25.0,0,34.8,0,0,39.3
Cc1csc(C(=O)O)c1NC(=O)c1c(Cl)cccc1Cl,0,0,0,0,0,0
O=C(CSC(=S)N1CCCC1)c1cc(Br)cc(Br)c1O,25,-,-,-,0,-
CS(=O)(=O)c1ccc2c(c1)sc1nc(=O)c(/C=C3/C=CC(=O)C(O)=C3)c(N)n12,0,53,28,0,0,58
SMILES,pPAFAH inh,PAFAH1B2 FP inh,PAFAH1B3 FP inh,DAGLB inhibitor,ATG4B inhibitor,PAFAH2 inh
O=S(=O)(N/N=C/c1ccc2c(c1)OCO2)c1ccc(Br)cc1,0,26,0,0,0,0
O=C(Cc1ccc(Br)cc1)NCCc1ccc(Cl)cc1Cl,0,27,0,0,0,0
COc1ccc(S(=O)(=O)NC(C)CCc2ccccc2)cc1 (stereo not drawn),0,0,0,0,0,0
CC(=O)Oc1ccccc1C(=O)C=Cc1cccc([N+](=O)[O-])c1,-,0,0,0,0,0
O=C(COC(=O)CCNS(=O)(=O)c1ccccc1)NC(=O)Cc1ccccc1,30,0,0,0,0,0
N/C(=N\OC(=O)CCC1CCCC1)c1ccc(Cl)cc1,0,25.3,0,0,0,0
CCOc1ccc(CCNC(=O)CCS(=O)(=O)c2ccc(OC)cc2)cc1OCC,34,0,0,0,0,0
CSc1ccccc1NC(=O)CN(C)CC(=O)Nc1ccc(N2CCOCC2)cc1,0,0,0,0,0,0
Cc1ccc(-c2csc3ncnc(SCc4ccc(C(=O)O)cc4)c23)cc1,28.6,-,-,-,0,-
CS(=O)(=O)Cc1cccc(C(=O)NN(c2ccccc2)c2ccccc2)c1,0,0,0,0,0,0
COc1ccccc1Nc1ccc2c(O)cc(S(=O)(=O)O)cc2c1,-,34.0,75.4,0,0,75.4
O=c1c2ccccc2sc2ccc(NCCCN3CCOCC3)cc12,0,0,0,0,0,0
Cc1c(N/N=C(\C#N)C(=O)c2ccc(Cl)cc2)c(=O)n(-c2ccccc2)n1C,0,0,0,0,0,0
O=C(N1CCOCC1)N1CCN(S(=O)(=O)c2ccc(Cl)cc2)CC1,0,24.9,0,0,0,0
O=C(O)c1ccccc1-c1ccc(/C=C/c2cc(C(F)(F)F)[nH]c(=O)n2)o1,-,0,0,0,0,0
CN(C)S(=O)(=O)c1cc(NC(=O)COC(=O)CC2CC3CCC2C3)ccc1Cl (stereo not drawn),26,0,0,0,0,77
COC/C=C/C1=CC2=CC(=O)C(C)(OC(=O)c3cnc4ccccc4n3)C(=O)C2=CN1c1ccc(CO)cc1 (stereo not drawn),39,-,-,-,-,-
C[C@H](CO)N1C[C@H](C)[C@@H](CN(C)S(=O)(=O)c2ccc(F)cc2)Oc2ccc(NC(=O)CCN3CCOCC3)cc2C1=O,0,0,0,0,0,0
CCC1CCCCN1S(=O)(=O)c1ccc(C(=O)N(CCCN(C)C)c2nc3cc4c(cc3s2)OCO4)cc1 (stereo not drawn),0,0,0,0,0,0
O=C(O)C(Cc1ccccc1-c1ccccc1)C(=O)O,0,27,0,0,0,0
O=C(O)c1cccc(COc2ccc3c(c2)CCC3)c1,0,48.0,0,0,0,0
O=C(COC(=O)c1ccc(O)cc1)NC(=O)NCc1ccccc1,0,0,0,0,0,0
O=C1NC(=Nc2ccccc2)SC1Cc1ccccc1 (stereo not drawn),0,-,-,-,0,-
COCCN1CCN(C(=O)c2cc(COc3cncc(Cl)c3)on2)CC1,-,0,0,0,0,0
O=C(CN(c1cccc(C(F)(F)F)c1)S(=O)(=O)c1ccc(Cl)c([N+](=O)[O-])c1)NCc1ccccc1,0,0,0,0,0,0
Cc1c(NC(=O)COC(=O)C23CC4CC(CC(O)(C4)C2)C3)c(=O)n(-c2ccccc2)n1C,0,0,0,0,0,0
